This is an account of results in PubChem BioAssay AID1376 (SRMLSC, 2008).

About 530 (0.24%) of roughly 220,000 compounds were called active. The list comes from a sample in which actives are over-represented; it also holds similar structures and randomly drawn compounds. Potency and affinity values are given separately. A number with no mark means an inactive call. Rule as the data show it: active = inhibition above about 13%; inconclusive = no clear call, values can overlap the other calls; inactive = below that.

What is called inhibition is the change of the read-out against control, counted positive when it falls.

In this test the target is Bifunctional protein GlmU (Mycobacterium tuberculosis (strain ATCC 25618 / H37Rv)) (UniProt P9WMN3). Put plainly: inhibition of mycobacterial GlmU enzyme – biochemical, glucosamine-1-phosphate acetyltransferase (AID 1376).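 Also: 0% = complete reaction with vehicle and 100% = reaction without substrate.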 The conditions noted are these: M. tuberculosis GlmU acetyltransferase enzyme assay; hits give high values;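 tested at 30 µM in the primary screen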.
Bifunctional protein GlmU (Mycobacterium tuberculosis (strain ATCC 25618 / H37Rv)), sequence (P9WMN3 whole entry, looked up): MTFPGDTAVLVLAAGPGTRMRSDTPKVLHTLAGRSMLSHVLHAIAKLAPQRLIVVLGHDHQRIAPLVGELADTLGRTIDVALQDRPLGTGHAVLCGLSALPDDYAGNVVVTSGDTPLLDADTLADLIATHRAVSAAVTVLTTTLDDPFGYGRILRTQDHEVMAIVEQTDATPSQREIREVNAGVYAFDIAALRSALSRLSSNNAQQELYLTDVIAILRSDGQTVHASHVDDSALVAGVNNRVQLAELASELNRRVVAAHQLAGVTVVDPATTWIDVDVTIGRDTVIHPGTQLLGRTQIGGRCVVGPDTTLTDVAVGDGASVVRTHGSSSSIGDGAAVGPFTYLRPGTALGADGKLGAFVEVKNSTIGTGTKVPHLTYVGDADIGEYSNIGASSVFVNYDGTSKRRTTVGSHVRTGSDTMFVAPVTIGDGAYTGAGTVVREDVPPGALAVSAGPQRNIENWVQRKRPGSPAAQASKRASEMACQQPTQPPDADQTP
Regarding `O=C(Nc1ccccc1)c1ccc2nc(-c3ccco3)c(-c3ccco3)nc2c1`, the inhibition was 2.41%. Under `Cc1nc2cc(NC(=O)NCc3ccc4c(c3)OCO4)ccc2o1` stands 0.01%; under `O=C(CCC1CCCCC1)Nc1c2c(nn1-c1ccc(F)cc1)CS(=O)C2` (centres undefined), -0.99%. Under `C#Cc1ccc([C@H]2C=C(C(=O)NC3CC3)O[C@@H](OCC)[C@@H]2CCCO)cc1` stands 3.19%. On to `COc1ccc(N2C(=O)CC(C3CCCO3)C2=O)cc1` (centres undefined), for which the inhibition is 6.39%. Then `CCN(CC)S(=O)(=O)c1ccc(N2CCOCC2)c(NC(=O)CC(C)(C)C)c1`, with 11.6%; and `CCN1C(=O)/C(=C\c2ccc([N+](=O)[O-])s2)C(=O)NC1=S`, with 92.2% (active).

As to `CCCCCCn1c(CN2CCN(CCO)CC2)nc2c1c(=O)n(C)c(=O)n2C`, the inhibition is 2%. Then `CCOc1ccc(NC(=O)Nc2cc(C(C)C)c(O)cc2C)cc1`, with 1.34%; and `CN(C)c1ccc(C=C(c2nnnn2-c2ccccc2)c2nnnn2-c2ccccc2)cc1`, with -2.49%.

As to `O=C(O)c1cccc2c1C(=O)c1ccccc1C2=O`, the inhibition is -4.06%. Regarding `CCOC(=O)C1=C(C)NC(=O)NC1c1c(C)nn(-c2ccccc2)c1Cl` (centres undefined), the inhibition is 15.1% (active).

As for `Cc1cc(/C=C2\C(=O)NC(=O)N(Cc3ccco3)C2=O)c(C)n1-c1ccc(C(=O)O)cc1`, the inhibition is 9.99%.

As to `Cc1cccc(NC(=S)NCc2cccn2C)c1`, the inhibition was 4.86%. For `O=C1/C(=C\c2ccc(Br)o2)Cc2ccccc21`, the inhibition was 8.39%.

Take `Cc1ccccc1-n1c(-c2ccoc2C)n[nH]c1=S`: the inhibition was 5.31%. For the molecule `CC(C)Oc1ccc(C2CCC(=O)NC2=O)cc1` (centres undefined), the inhibition is 13.8% (active). On to `CCOc1c(O)ccc(/C=C2\SC(=S)NC2=O)c1[N+](=O)[O-]`, for which the inhibition is 12.8% (active). Then `O=C1NC(=O)N(c2ccc3c(c2)OCO3)C(=O)/C1=C\c1ccc(-c2ccccc2C(=O)O)o1`, with 9.19%; and `O=C(NCCO)c1ccc2nc(-c3ccco3)c(-c3ccco3)nc2c1`, with 5.04%; and `CCOC(=O)Cc1csc(NC(=O)c2ccco2)n1`, with 4.22%. As for `Cc1ccc(NC(=O)c2cccc(C(=O)OC(C)C)n2)c(Br)c1`, the inhibition was -4.22%. `CNc1cc(Cl)c2nonc2c1[N+](=O)[O-]`: the inhibition is 11.9%. In the case of `O=C(Cn1ccc([N+](=O)[O-])n1)N1CCCCC1`, the inhibition was 1.12%. Regarding `CC1CC(C)CN(C(=O)Cn2c(=O)n(CCCCC(=O)NCc3ccco3)c(=O)c3ccccc32)C1` (centres undefined), the inhibition is 4.18%.

Take `N#C/C(=C/c1cccn1-c1cccc(C(=O)O)c1)c1ccc(Cl)cc1`: the inhibition was 7.87%. `COC(=O)c1oc2c(c1C)C1(CCC2)SCCS1`: the inhibition is -1.66%. As to `O=C(Nc1nnc(-c2ccccc2)o1)NC1CCCCC1`, the inhibition is 0.77%.

`Cn1cnnc1SCc1ccc(C(=O)N/N=C(\CCC(=O)O)c2ccc(C(C)(C)C)cc2)cc1`: the inhibition was -2.55%. For `S=c1[nH]nc(COc2cccc(Cl)c2)n1Cc1ccccc1`, the inhibition is 2.34%.

For the molecule `O=[N+]([O-])c1cccnc1Oc1cccnc1`, the inhibition is 6.22%. Under `Cn1cnc([N+](=O)[O-])c1S(=O)(=O)c1cccc(Cl)c1` stands 14.8% (active); under `O=C(c1ccccc1F)N1CCN(c2ccc([N+](=O)[O-])c(NCc3cccnc3)c2)CC1`, 4.22%.

As for `Cc1ccc(/C=C2\SC(=S)N(CC3CCCO3)C2=O)o1` (centres undefined), the inhibition was 9.7%. With `COc1cccc(C2/C(=C(\O)c3ccc4c(c3)OCO4)C(=O)C(=O)N2CCN(C)C)c1OC` (centres undefined), the inhibition is 1.43%.

Take `Cc1cccc(/C(N)=N/OC(=O)CCc2ccccc2)c1`: the inhibition was 3.83%. As to `O=[N+]([O-])c1ccc(Oc2ccc(S(=O)(=O)N3CCCCC3)cc2)cc1`, the inhibition is -0.28%. With `O=c1ccnc2n1COCS2`, the inhibition was -2.85%.

For the molecule `CC(C(=O)N=c1sc2ccccc2n1C)N1C(=O)C2CC=CCC2C1=O` (centres undefined), the inhibition is 13.6% (active). Turning to `Cc1cc(C)n2nc(SCCC(=O)NCCc3ccccc3)nc2n1`, the inhibition was -3.62%. For the molecule `Cc1cccc(N2C(=O)NC(=O)/C(=C/c3ccc(-c4ccc(C(=O)O)c(Cl)c4)o3)C2=O)c1`, the inhibition was -1.08%. Consider `CCn1ncc(/C=C2/SC(=S)NC2=O)c1C`, for which the inhibition is 11.3%. With `Cc1nc2cccc(C(=O)NC3CCCCC3)c2o1`, the inhibition is 14.4% (active). Then `CCC1NC(=S)N(C2CCCCC2)C1=O` (centres undefined), with -5.8%; and `COC(=O)c1ccc(NC(=O)CCS(=O)(=O)c2ccc(Br)cc2)cc1`, with 3.55%; and `CCCC1=C(C(=O)OCC)C(c2ccco2)C(C#N)=C(N)O1` (centres undefined), with 0.05%. For the molecule `COCC(C)n1c(C)cc(C(=O)CSc2nnc(Nc3ccccc3F)s2)c1C` (centres undefined), the inhibition was 1.64%. Then `O=C(O)C(c1ccccc1)C(c1ccccc1)c1ccccc1` (centres undefined), with 2.54%; and `O=C/C(=C\Nc1ccccn1)c1nc2ccccc2o1`, with 13.3% (active); and `CCOC(=O)c1ccc(NC(=S)N2CCC(C(N)=O)CC2)cc1`, with 6.36%. Under `O=C(NCCCN1CCCCCC1)c1ccc2c(Cl)c3c(nc2c1)CCCC3` stands -1.55%; under `CCC(C)(C)n1nnnc1CN1CCC(n2c(C)nc3cc(C(F)(F)F)ccc32)CC1`, 2.13%. For the molecule `Cc1cc(C)c(C(=O)COC(=O)c2cc([N+](=O)[O-])ccc2NCCO)cc1C`, the inhibition was 0.91%.

In the case of `CSc1ccccc1NC(=O)Nc1ccc(Cl)cc1`, the inhibition is 1.07%. For `CCOc1ccc(C(=O)SC2=NCCS2)cc1`, the inhibition was 8.72%.

Consider `COc1ccccc1N1C(=N)S/C(=C\c2ccc(-c3ccccc3C(=O)O)o2)C1=O`, for which the inhibition is 8.5%. For `O=C(O)c1cc(-c2ccc(/C=N/Nc3ccc(Cl)cc3)o2)ccc1Cl`, the inhibition was -0.42%. As to `N#Cc1ccccc1NC1=CC(=O)CCC1`, the inhibition is -6.37%. Take `NC(=O)C1(N2CCCCC2)CCN(C(=S)Nc2cc(F)cc(F)c2)CC1`: the inhibition is 3.46%. As for `COc1ccc(CCNC(=O)COC(=O)CCC(=O)c2ccc(F)cc2)cc1`, the inhibition is 1.09%. In the case of `CSc1nc2nc3c(cn2n1)C(=O)CC(c1ccccc1)C3` (centres undefined), the inhibition was 2.71%. Under `Cc1cc(C(=O)CSc2n[nH]c(N)n2)c(C)n1-c1ccc(F)cc1` stands 13% (active); under `COc1ccc(C(=O)Nc2nc3ccccc3s2)cc1OC`, 1.41%. For `CCCCCNC(=O)c1cc(S(=O)(=O)N2CCCC2)ccc1F`, the inhibition was 0.96%.

`O=C(CSc1nc2ccccc2[nH]1)Nc1ccc(F)cc1`: the inhibition is -1.92%.

Turning to `Cc1[nH]n(-c2ccccc2)c(=O)c1CCO`, the inhibition is -5.63%. For the molecule `O=C(CSc1nnc(-c2ccncc2)n1Cc1ccco1)Nc1nc(-c2ccccc2)cs1`, the inhibition is -0.09%. With `Oc1ccc(N=Nc2nccs2)c(O)c1`, the inhibition was 53.5% (active). In the case of `COC(=O)CCN(C(=O)c1cccc([N+](=O)[O-])c1)c1ccccn1`, the inhibition was 2.81%. Under `Cc1csc(SC(C)C(=O)Nc2ccc(S(=O)(=O)N3CCCC3)cc2)n1` (centres undefined) stands -1.61%.

On to `CC(C)(C)NCC(O)Cn1cc(C=O)c2ccccc21` (centres undefined), for which the inhibition is 1.11%. On to `Cc1ccc(/C=C2/NC(=O)N(c3ccccc3)C2=O)o1`, for which the inhibition is -0.29%. Under `CCOC(=O)C1=C(C)N(c2ccccc2)C(=O)C1` stands 3.44%. As to `Cc1ccc(C(C)C)cc1NC(=O)Nc1ccc([N+](=O)[O-])cc1`, the inhibition is -2.4%. With `O=C(O)/C=C/c1ccc([N+](=O)[O-])o1`, the inhibition is -1.44%. `O=C(NCc1ccccc1)c1ccc2c(=O)[nH]c3c(C(=O)NCC4CCCO4)sc(=S)n3c2c1` (centres undefined): the inhibition is 4.19%. In the case of `Cc1cccc(N2CCN(C(=O)N3CCOCC3)CC2)c1C`, the inhibition is 13.8% (active).

As for `O=C(O)CCSCC(=O)c1ccc2c(c1)OCCO2`, the inhibition is -0.32%. Turning to `CN(C)C(=O)CSc1ncnc2scc(-c3ccccc3)c12`, the inhibition was 2.78%. Consider `CC(=O)Nc1ccc(S(=O)(=O)N(C)c2ccccc2)cc1`, for which the inhibition is -1.32%. In the case of `CN(C)S(=O)(=O)c1ccc(C(=O)NCc2ccco2)cc1`, the inhibition was 7.54%. On to `CCc1nnc2n1N=C(c1ccc([N+](=O)[O-])cc1)CS2`, for which the inhibition is -0.05%. As to `NC(=O)c1ccccc1NC(=O)Nc1cccc(Cl)c1`, the inhibition was 14.1% (active). Under `COc1ccc(NCC(=O)Nc2ccc(C#N)cc2)cc1Cl` stands 1.17%; under `COc1cc2c(cc1OC)C(c1ccccc1O)N(C1CC(=O)N(c3ccccc3)C1=O)CC2` (centres undefined), 2.68%; under `COc1nc(-c2ccccc2)ccc1-c1noc(-c2cccs2)n1`, -3.99%. With `Cc1ccc2c(c1)sc1nc(=O)n(-c3cccc(Cl)c3)c(=O)n12`, the inhibition was 38.6% (active).

Regarding `Cc1nc2nc3c(cn2n1)C(=O)CC(c1ccccc1)C3` (centres undefined), the inhibition is 15% (active).

On to `CCC(=O)N(Cc1cc2cc(C)c(C)cc2[nH]c1=O)C1CCCCC1`, for which the inhibition was -7.37%. For `CSc1ncccc1C(=O)OCC(=O)NC1CCS(=O)(=O)C1` (centres undefined), the inhibition is 3.34%. Turning to `Cc1nc(-c2ccccc2Cl)sc1C(=O)/C=C/N(C)C`, the inhibition was -0.01%. Then `Cc1cc(N2CCN(C(=O)c3ccco3)CC2)n2nc(-c3cccc(Cl)c3)cc2n1`, with 14.1% (active).

On to `COc1ccc(C)cc1NC(=O)NC(C)c1ccncc1` (centres undefined), for which the inhibition is -4.98%. Regarding `Nc1ncc(N=Nc2cc(C(=O)O)ccc2Cl)s1`, the inhibition is 13.8% (active).
